Source: PubChem BioAssay AID1159580 (chemical genetic matrix, 2015)
Values joined by “and” are separate entries in the source; they are usually repeats but may differ in a detail not shown here. Equal values may be shown once. In all, about 5,500 compounds went through this assay and about 2,000 (36%) were called active. Inconclusive results (about 18%) are left out. No stated cut-off is given here; in the data, active means normalized growth mostly below about 0.91 (no sharp cut-off); inconclusive means no clear call, values can overlap the other calls; inactive means mostly above about 0.92. This is one part of the list.

Assay: chemical genetic growth profiling, strain panel (AID 1159580);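 further: tested at 20 µM; growth read once vehicle control cultures reached saturation at 30 °C; 1 = growth at the plate median or of vehicle wells; lower values mean less growth of the strain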
Conditions: growth OD

Measured: normalized growth

O=C(C1CCCCC1)N1CC(=O)N2CCc3ccccc3C2C1 (centres undefined)
inactive: S. cerevisiae deletion strains, locus YJR075W, strain HOC1, hits give low values 1 | S. cerevisiae deletion strains, locus YKL009W, strain mrt4, hits give low values 1.02 | S. cerevisiae deletion strains, locus YKL068W, hits give low values 1 | S. cerevisiae deletion strains, locus YKL085W, strain MDH1 (second series), hits give low values 1.01 | S. cerevisiae deletion strains, locus YKL085W, strain MDH1, hits give low values 1.01 | S. cerevisiae deletion strains, locus YKL160W, strain elf1, hits give low values 1.01 | S. cerevisiae deletion strains, locus YKL190W, strain CNB1, hits give low values 1 | S. cerevisiae deletion strains, locus YKR001C, strain vps1, hits give low values 1.01 | S. cerevisiae deletion strains, locus YKR026C, strain gcn3, hits give low values 1.01 | S. cerevisiae deletion strains, locus YKR091W, strain srl3, hits give low values 1.01 | S. cerevisiae deletion strains, locus YLL001W, strain dnm1, hits give low values 1.06 | S. cerevisiae deletion strains, locus YLL026W, hits give low values 1.01 | S. cerevisiae deletion strains, locus YLL041C, strain sdh2, hits give low values 0.995 | S. cerevisiae deletion strains, locus YLR027C, strain aat2, hits give low values 0.984 | S. cerevisiae deletion strains, locus YLR039C, strain RIC1, hits give low values 1.01 | S. cerevisiae deletion strains, locus YLR058C, strain SHM2, hits give low values 1 | S. cerevisiae deletion strains, locus YLR102C, strain apc9, hits give low values 1.01 | S. cerevisiae deletion strains, locus YLR113W, strain HOG1, hits give low values 1.01 | S. cerevisiae deletion strains, locus YLR221C, strain rsa3, hits give low values 1.03 | S. cerevisiae deletion strains, locus YLR258W, strain gsy2, hits give low values 1.03 | S. cerevisiae deletion strains, locus YLR262C, strain YPT6 (second series), hits give low values 1.04 | S. cerevisiae deletion strains, locus YLR262C, strain YPT6, hits give low values 1.02 | S. cerevisiae deletion strains, locus YLR268W, strain sec22, hits give low values 1.03 | S. cerevisiae deletion strains, locus YLR320W, strain mms22, hits give low values 1.02 | S. cerevisiae deletion strains, locus YLR330W, strain CHS5, hits give low values 1.01 | S. cerevisiae deletion strains, locus YLR342W, strain FKS1 (second series), hits give low values 1.01 | S. cerevisiae deletion strains, locus YLR342W, strain FKS1, hits give low values 1.01 | S. cerevisiae deletion strains, locus YLR357W, strain rsc2, hits give low values 0.998 | S. cerevisiae deletion strains, locus YLR370C, strain arc18, hits give low values 1.02 | S. cerevisiae deletion strains, locus YLR371W, strain rom2, hits give low values 1.01 | S. cerevisiae deletion strains, locus YLR384C, strain iki3, hits give low values 1.01 | S. cerevisiae deletion strains, locus YLR418C, strain cdc73, hits give low values 1.01 | S. cerevisiae deletion strains, locus YML016C, strain PPZ1, hits give low values 0.999 | S. cerevisiae deletion strains, locus YML032C, strain rad52, hits give low values 1.01 | S. cerevisiae deletion strains, locus YML120C, strain ndi1, hits give low values 1.04 | S. cerevisiae deletion strains, locus YML124C, strain tub3, hits give low values 1 | S. cerevisiae deletion strains, locus YMR058W, strain fet3, hits give low values 1 | S. cerevisiae deletion strains, locus YMR078C, strain ctf18, hits give low values 0.997 | S. cerevisiae deletion strains, locus YMR125W, strain sto1, hits give low values 1.02 | S. cerevisiae deletion strains, locus YMR129W, hits give low values 1.01 | S. cerevisiae deletion strains, locus YMR205C, strain PFK2, hits give low values 1.02 | S. cerevisiae deletion strains, locus YMR223W, strain ubp8, hits give low values 0.987 | S. cerevisiae deletion strains, locus YMR231W, strain pep5, hits give low values 1 | S. cerevisiae deletion strains, locus YMR263W, strain SAP30, hits give low values 1 | S. cerevisiae deletion strains, locus YMR307W, strain GAS1, hits give low values 1 and 0.995 | S. cerevisiae deletion strains, locus YNL067W, strain RPL9B, hits give low values 1 | S. cerevisiae deletion strains, locus YNL071W, strain lat1, hits give low values 0.996 | S. cerevisiae deletion strains, locus YNL153C, strain GIM3, hits give low values 1.03 | S. cerevisiae deletion strains, locus YNL175C, strain NOP13, hits give low values 1.01 | S. cerevisiae deletion strains, locus YNL183C, strain NPR1, hits give low values 0.96 | S. cerevisiae deletion strains, locus YNL197C, strain WHI3, hits give low values 1.01 | S. cerevisiae deletion strains, locus YNL209W, strain ssb2, hits give low values 1 | S. cerevisiae deletion strains, locus YNL224C, strain SQS1, hits give low values 1.02 | S. cerevisiae deletion strains, locus YNL233W, strain BNI4, hits give low values 0.995 | S. cerevisiae deletion strains, locus YNL248C, strain rpa49, hits give low values 0.893 | S. cerevisiae deletion strains, locus YNL250W, strain rad50, hits give low values 1.01 | S. cerevisiae deletion strains, locus YNL271C, strain bni1, hits give low values 1 | S. cerevisiae deletion strains, locus YNL298W, strain CLA4, hits give low values 1.01 | S. cerevisiae deletion strains, locus YNL307C, strain MCK1, hits give low values 1.02 | S. cerevisiae deletion strains, locus YNL322C, strain KRE1 (second series), hits give low values 1.02 | S. cerevisiae deletion strains, locus YNL322C, strain KRE1, hits give low values 1 and 1.01 | S. cerevisiae deletion strains, locus YNR049C, strain mso1, hits give low values 1 | S. cerevisiae deletion strains, locus YNR052C, strain pop2, hits give low values 1.01 | S. cerevisiae deletion strains, locus YOL006C, strain TOP1, hits give low values 0.912 | S. cerevisiae deletion strains, locus YOL012C, strain htz1 0.872 | S. cerevisiae deletion strains, locus YOL147C, strain pex11, hits give low values 1.01 | S. cerevisiae deletion strains, locus YOR001W, strain rrp6, hits give low values 0.971 | S. cerevisiae deletion strains, locus YOR061W, strain CKA2, hits give low values 1 | S. cerevisiae deletion strains, locus YOR069W, strain VPS5, hits give low values 1 | S. cerevisiae deletion strains, locus YOR070C, strain gyp1, hits give low values 1 | S. cerevisiae deletion strains, locus YOR080W, strain dia2, hits give low values 1.01 | S. cerevisiae deletion strains, locus YOR083W, strain WHI5 (second series), hits give low values 1.01 | S. cerevisiae deletion strains, locus YOR083W, strain WHI5, hits give low values 1.03 | S. cerevisiae deletion strains, locus YOR106W, strain vam3, hits give low values 1.01 | S. cerevisiae deletion strains, locus YOR136W, strain idh2, hits give low values 1.01 | S. cerevisiae deletion strains, locus YOR144C, strain elg1, hits give low values 1.01 | S. cerevisiae deletion strains, locus YOR184W, strain ser1, hits give low values 1 | S. cerevisiae deletion strains, locus YOR231W, strain MKK1, hits give low values 1 | S. cerevisiae deletion strains, locus YOR265W, strain rbl2, hits give low values 1 | S. cerevisiae deletion strains, locus YOR270C, strain vph1, hits give low values 0.955 | S. cerevisiae deletion strains, locus YOR290C, strain snf2, hits give low values 1.02 | S. cerevisiae deletion strains, locus YOR316C, strain cot1, hits give low values 1 | S. cerevisiae deletion strains, locus YPL051W, strain arl3, hits give low values 0.988 | S. cerevisiae deletion strains, locus YPL078C, strain atp4, hits give low values 0.974 | S. cerevisiae deletion strains, locus YPL106C, strain sse1, hits give low values 1.04 | S. cerevisiae deletion strains, locus YPL240C, strain hsp82, hits give low values 0.998 | S. cerevisiae deletion strains, locus YPL241C, strain CIN2, hits give low values 1 | S. cerevisiae deletion strains, locus YPL256C, strain CLN2, hits give low values 0.965 | S. cerevisiae deletion strains, locus YPR119W, strain clb2, hits give low values 1 | S. cerevisiae deletion strains, locus YPR141C, strain kar3, hits give low values 1.01 | S. cerevisiae deletion strains, locus YPR163C, strain tif3, hits give low values 1.02 | S. cerevisiae deletion strains, locus YPR167C, strain met16, hits give low values 1.02 | S. cerevisiae deletion strains, strain wtn01, hits give low values 1.02 | S. cerevisiae strains, strain wild type, hits give low values 0.999
